These results are taken from PubChem BioAssay (NCATS).

SMILES strings stand for the structures. Results filed as inconclusive are left out. A number with no mark means an inactive call. The source made the active and inactive calls. Calls come from the whole dose curve; as a rule, active = well fitted activation curve with a large enough effect; inconclusive = small, poorly fitted or top-dose-only effect, or another doubt; inactive = no such curve, though single readings can be large or run the other way.
Potency is the fitted concentration of half-maximal effect.

The target of the assay is Rap guanine nucleotide exchange factor 3 (Homo sapiens) (UniProt O95398). Description: Counterscreen qHTS for agonist of cAMP-regulated guanine nucleotide exchange factor 3 (EPAC1) (AID 1645889). For activation: % of control where 0% means no effect. Note: nearly all actives have a fitted effect of over 40% in size. As to conditions: EPAC1 Rap1B-BODIPY-GDP exchange, fluorescence; series mostly up to 154 µM; activation: at the top concentration. An outline of the steps: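 Rap1B-BODIPY-GDP 250 nM + GDP 50 uM; cpds 7-pt, final 9.74 nM–152 uM (activator mode) or from 7.32 nM upwards (inhibitor mode); RT; FI 480/540 nm at 5 and 30 min, then ± cAMP, reread.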
A general note: A counterscreen serves to expose hits that act by an unwanted route or on another target.
As to `Cc1ccc(C2CC(c3cccs3)=NN2C(=O)c2ccco2)o1` (stereo not given), the activation was 16.2% [at 30.8 µM].

On to `CCc1cc(=O)oc2cc(C)cc(OCC(=O)N[C@@H](CSCc3ccccc3)C(=O)O)c12`, for which the “activation” value is 0.976%.

For the compound `C=C1SC(Nc2c(C)cccc2C)=NC12CCCCC2`, the “activation” value was 9.42%.

In the case of `CCCN(CCC)Cc1cc(=O)oc2cc(OC)ccc12`, the “activation” value is -9.92%.

Turning to `COc1ccc(-c2nc(CCNS(=O)(=O)c3ccc4c(c3)OCCO4)cs2)cc1`, the “activation” value is 7.47%.

As to `CCOc1ccc(NC(=NCc2ccc3c(c2)OCO3)SC2CC(=O)N(c3ccc(C(=O)O)cc3)C2=O)cc1` (stereo not given), the “activation” value is -9.5%.

`CCCc1[nH]c2ccc(C#N)cc2c1CCC`: the “activation” value is -40.8%.

On to `O=C(COc1ccc(Cl)cc1Cl)c1ccc[nH]1`, for which the activation was 7.74% [at 30.8 µM].

For `Fc1ccc2cnc(-c3ccccc3)c(-c3ccc(C(F)(F)F)cc3)c2c1`, the “activation” value is 8.33%.

Turning to `COc1ccccc1/C=C/C=c1\sc2nc(=O)c(Cc3ccccc3)nn2c1=O`, the “activation” value was 16.5%.

On to `CCc1nc2c(OCc3ccc(C(=O)OC)cc3)cccn2c1N(C)C(=O)c1ccc(OC)cc1`, for which the activation is 20% [at 30.8 µM].

On to `Cc1ccc(C2CC(c3cccs3)=NN2C(=O)CSc2nc(=O)n3cc(C)ccc3n2)cc1` (stereo not given), for which the “activation” value was 0.702%.

On to `O=C(O)c1[nH]c2ccccc2c1C(c1cccc(O)c1)c1c(C(=O)O)[nH]c2ccccc12`, for which the “activation” value is 4.19%.

Turning to `CCOc1cnc(-c2c(-c3ccccc3Cl)noc2C)o1`, the “activation” value was -1.62%.

As for `O=C(Nc1ccncc1)c1cc2ccccc2cc1O`, the “activation” value was 16.2%.

Take `O=C1c2ccccc2C(c2nnnn2Cc2ccccc2)N1CCc1c[nH]c2ccccc12` (stereo not given): the “activation” value is -8.31%.

`Cc1ccc(C(=O)NNC(=O)c2ccccc2O)cc1S(=O)(=O)N1CCCCC1`: the “activation” value is 12.4%.

On to `O=C(N/N=C/c1ccoc1)c1cc(O)cc(O)c1`, for which the “activation” value was 11.5%.

As for `O=C(Cc1ccc(Br)c2ccccc12)N/N=C/c1ccccn1`, the “activation” value is 8.59%.

As for `CCc1ccc(S(=O)(=O)Nc2cc(SCC(=O)O)c(O)c3ccccc23)cc1`, the Potency was 14.1 µM (active).

As for `CCC(=C(c1ccc(OC)cc1)c1ccc(OC)cc1)c1cn(CC(O)CN(CCO)CCO)c2ccccc12` (stereo not given), the “activation” value is 20.9%.

For the compound `COC(=O)c1sc(-c2ccc(C(C)(C)C)cc2)cc1NC(=O)CSCC(=O)O`, the “activation” value was -9.4%.

`COc1ccc(-c2ccc(C(=O)NCC3CC3)c3occc23)c(C)c1`: the “activation” value is 4.36%.

In the case of `Fc1ccc2c(-c3cccc(C(F)(F)F)c3)c(-c3ccccc3)ncc2c1`, the “activation” value is 14.4%.

As for `Cc1cccc(OC(=O)Nc2ccc(C(=O)O)c(O)c2)c1`, the activation was -3.96% [at 30.8 µM].

For the compound `CC(C)CNC(=O)C1(C)CCCCCN1Cc1ccccc1-c1ccccc1` (stereo not given), the “activation” value was 7.21%.

With `CC(C)=CCC[C@H](C)C[C@@H]1Cc2[nH][nH]c(=O)c2[C@H](c2ccc(F)cc2)O1`, the “activation” value was -21.5%.

For `COc1cccc(N2CCN(CC(=O)NC(=O)NCc3ccco3)CC2)c1`, the “activation” value is 3.58%.

On to `O=C(Nc1nc2ccccc2c(=O)s1)c1ccc(F)cc1Cl`, for which the “activation” value is 9.6%.

Take `CCOc1cc(C)c(-c2onc(C(F)(F)F)c2-c2csc(C)n2)c(O)c1`: the “activation” value is -4.99%.

In the case of `Cc1ccc2oc(=O)c3cnn(CC(=O)NC4CCC(C)CC4)c3c2c1` (stereo not given), the “activation” value was 13.2%.

`O=C(O)c1ccc(COc2ccc3ccccc3c2/C=C2/NC(=O)N(Cc3ccc(F)cc3)C2=O)cc1`: the “activation” value is -4.55%.

For the compound `O=S(=O)(Nc1nccs1)c1ccc(Nc2nnc(-c3ccccc3)c3ccccc23)cc1`, the activation is 17.5% [at 30.8 µM].

With `CCOC(=O)C1=C(C)NC(C)=C(C(=O)OCC)C1C(=O)OCC(=O)NCc1ccc(F)cc1`, the “activation” value was -5.41%.

Take `CN(CC(=O)Nc1ccc(F)cc1)C(=O)COc1ccc(C(=O)c2ccccc2)cc1`: the “activation” value is 17.7%.

Regarding `O=C1[C@H](Cc2ccccc2)NCC=CC[C@@H](c2ccc(Cl)cc2)N1Cc1ccc(Cl)cc1`, the “activation” value was 8.57%.

In the case of `CC(c1ccon1)N(C)Cc1cn(C)nc1-c1cccc(Cl)c1` (stereo not given), the “activation” value was -4.34%.

For the compound `COc1ccccc1N(C)S(=O)(=O)c1ccc(C(=O)NC2CCCCC2)cc1`, the “activation” value is 18.9%.

Take `CCCCC[C@H](C)N1C[C@H](COCc2ccccc2)Oc2cc(N3CCC[C@H]3C(N)=O)ccc2S1(=O)=O`: the “activation” value is -21.8%.

`Cc1cccc(NC(=S)N2CCN(S(=O)(=O)c3cccc(F)c3)CC2)c1`: the “activation” value is 0.125%.
